We go through nine compounds from PubChem BioAssay (EPA / NIEHS).

The source made the active and inactive calls. The calls were made as follows: active = hit-call score of the fitted dose curve at least 0.9, where 1 is the maximum; inactive = score below 0.9.

Read-out in assay [1]: Vascular cell adhesion molecule 1 (VCAM1), VCAM1 (gene 7412)
As to the kind of experiment: BSK_4H_VCAM1: BioMAP Diversity Plus: 4H Assay for Vascular cell adhesion molecule 1 (VCAM1) Biomarker Activity (AID 2283033).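 As to outcome: cell-surface VCAM-1 protein measured by ELISA.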 The following applies: primary human endothelial cells (HUVEC); actives raise or lower the signal. The procedure, abridged: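 Primary human umbilical vein endothelial cells were exposed to chemicals for 24 h, after which VCAM-1 was quantified by ELISA. Responses were fitted bidirectionally against DMSO as negative control and activity baseline.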

Read-out in assay [2]: Interferon-gamma inducible Protein 10 (IP10), CXCL10 (gene 3627)
As to the kind of experiment: BSK_BE3C_IP10: BioMAP Diversity Plus: BE3C Assay for Interferon-gamma inducible Protein 10 (IP10) Biomarker Activity (AID 2283034). The following applies: primary human bronchial epithelial cells; actives raise or lower the signal. In short, it runs like this: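 Human primary bronchial epithelial cells were exposed to chemicals for 24 hours, after which IP-10 levels were measured by ELISA. Data were fitted bidirectionally against DMSO, which served as the negative control and activity baseline.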

Read-out in assay [3]: Monokine induced gamma interferon (MIG), CXCL9 (gene 4283)
As to the kind of experiment: BSK_BE3C_MIG: BioMAP Diversity Plus: BE3C Assay for Monokine induced gamma interferon (MIG) Biomarker Activity (AID 2283035).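 As to outcome: MIG protein measured by ELISA in BE3C cultures after 24 h of dosing.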 Conditions: primary human bronchial epithelial cells; actives raise or lower the signal. The procedure, abridged:
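MIG level was determined by ELISA after 24 h chemical treatment of primary human bronchial epithelial cells. Values were fitted bidirectionally with DMSO as the negative control and activity baseline.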

Read-out in assay [4]: Transforming growth factor beta 1 (TGFb1), TGFB1 (gene 7040)
As to the kind of experiment: BSK_BE3C_TGFb1: BioMAP Diversity Plus: BE3C Assay for Transforming growth factor beta 1 (TGFb1) Biomarker Activity (AID 2283036). The following applies: primary human bronchial epithelial cells; actives raise or lower the signal. In short, it runs like this: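 Human primary bronchial epithelial cells (BE3C system) were dosed with chemical and TGF-b1 levels measured by ELISA at 24 h. Activity was fitted bidirectionally relative to DMSO negative control as baseline.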

Read-out in assay [5]: urokinase plasminogen activator (uPA), PLAU (gene 5328)
As to the kind of experiment: BSK_BE3C_uPA: BioMAP Diversity Plus: BE3C Assay for urokinase plasminogen activator (uPA) Biomarker Activity (AID 2283038).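 As to outcome: uPA protein level quantified by ELISA in cell cultures; uPA read one day after compound addition.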 The following applies: primary human bronchial epithelial cells; actives raise or lower the signal. The procedure, abridged: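 ELISA for uPA on human primary bronchial epithelial cultures 24 h post-treatment, gain or loss against DMSO. Parallel SRB staining (0.1% after 10% TCA fixation, 560 nm) assessed overt cytotoxicity.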

Read-out in assay [6]: Urokinase-type plasminogen activator receptor (uPAR), PLAUR (gene 5329)
As to the kind of experiment: BSK_BE3C_uPAR: BioMAP Diversity Plus: BE3C Assay for Urokinase-type plasminogen activator receptor (uPAR) Biomarker Activity (AID 2283039).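 As to outcome: cells exposed to compound for one day before measurement.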 Conditions: primary human bronchial epithelial cells; actives raise or lower the signal. The procedure, abridged: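 Primary human bronchial epithelial cells were dosed with chemical and harvested 24 h later; uPAR was quantified by ELISA. Activity was fitted bidirectionally against DMSO as negative control and baseline.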

Read-out in assay [7]: Interleukin-6 (IL6), IL6 (gene 3569)
As to the kind of experiment: BSK_CASM3C_IL6: BioMAP Diversity Plus: CASM3C Assay for Interleukin-6 (IL6) Biomarker Activity for (AID 2283040). Conditions: primary human coronary artery smooth muscle cells; actives raise or lower the signal.

Read-out in assay [8]: Tissue plasminogen activator (tPA), PLAT (gene 5327)
As to the kind of experiment: BSK_BE3C_tPA: BioMAP Diversity Plus: BE3C Assay for Tissue plasminogen activator (tPA) Biomarker Activity (AID 2283041).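 As to outcome: tPA level quantified by ELISA one day after compound addition.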 Conditions: primary human bronchial epithelial cells; actives raise or lower the signal. In short, it runs like this: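 Human primary bronchial epithelial cells were dosed with chemical and tPA biomarker levels measured by ELISA 24 hours later. Activity was fitted bidirectionally against DMSO as negative control and baseline.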

Read-out in assay [9]: Interleukin-8 (IL8), CXCL8 (gene 3576)
As to the kind of experiment: BSK_CASM3C_IL8: BioMAP Diversity Plus: CASM3C Assay for Interleukin-8 (IL8) Biomarker Activity (AID 2283042).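 Also: IL-8 protein level quantified by ELISA.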 Conditions: primary human coronary artery smooth muscle cells; actives raise or lower the signal.

Read-out in assay [10]: Human Leukocyte Antigen - DR isotype (HLADR), HLA-DRA (gene 3122)
As to the kind of experiment: BSK_CASM3C_HLADR: BioMAP Diversity Plus: CASM3C Assay for Human Leukocyte Antigen - DR isotype (HLADR) Biomarker Activity (AID 2283043).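 Also: cell-surface HLA-DR protein level quantified by ELISA.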 Conditions: primary human coronary artery smooth muscle cells; actives raise or lower the signal.

Read-out in assay [11]: Macrophage colony-stimulating factor (MCSF), CSF1 (gene 1435)
As to the kind of experiment: BSK_CASM3C_MCSF: BioMAP Diversity Plus: CASM3C Assay for Macrophage colony-stimulating factor (MCSF) Biomarker Activity (AID 2283044).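 Also: M-CSF protein amount quantified by ELISA after 24 h exposure.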 Conditions: primary human coronary artery smooth muscle cells; actives raise or lower the signal.

Read-out in assay [12]: Low-density lipoprotein receptor (LDLR), LDLR (gene 3949)
As to the kind of experiment: BSK_CASM3C_LDLR: BioMAP Diversity Plus: CASM3C Assay for Low-density lipoprotein receptor (LDLR) Biomarker Activity (AID 2283045).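 Also: LDLR protein level on the cell surface quantified by ELISA.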 Conditions: primary human coronary artery smooth muscle cells; actives raise or lower the signal.

Read-out in assay [13]: Monocyte Chemoattractant Protein-1 (MCP1), CCL2 (gene 6347)
As to the kind of experiment: BSK_CASM3C_MCP1: BioMAP Diversity Plus: CASM3C Assay for Monocyte Chemoattractant Protein-1 (MCP1) Biomarker Activity (AID 2283046).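 Also: MCP-1 level quantified by ELISA 24 h after dosing.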 The following applies: primary human coronary artery smooth muscle cells; actives raise or lower the signal.

A short description of assay [14]: BSK_CASM3C_Proliferation: Cell Proliferation Assessment in the BioMAP Diversity Plus: CASM3C Assay (AID 2283047).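 Also: sulforhodamine B total protein stain as relative cell number at 560 nm; sub-confluent cells exposed 48 h before staining; fitted both ways against DMSO so gain or loss of cell number.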 The following applies: primary human coronary artery smooth muscle cells.
Read-out in assay [15]: Monokine induced gamma interferon (MIG), CXCL9 (gene 4283)
As to the kind of experiment: BSK_CASM3C_MIG: BioMAP Diversity Plus: CASM3C Assay for Monokine induced gamma interferon (MIG) Biomarker Activity (AID 2283048). Conditions: primary human coronary artery smooth muscle cells; actives raise or lower the signal.

Read-out in assay [16]: serum amyloid A (SAA), SAA1 (gene 6288)
As to the kind of experiment: BSK_CASM3C_SAA: BioMAP Diversity Plus: CASM3C Assay for serum amyloid A (SAA) Biomarker Activity (AID 2283049).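 Also: SAA protein level quantified by ELISA.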 The following applies: primary human coronary artery smooth muscle cells; actives raise or lower the signal.

Assay [17] is described as follows: BSK_CASM3C_SRB: Viability Assessment in the BioMAP Diversity Plus: CASM3C Assay (AID 2283050).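 Also: total protein by SRB staining as cytotoxicity measure in parallel cultures.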 The following applies: primary human coronary artery smooth muscle cells.
Read-out in assay [18]: Thrombomodulin, THBD (gene 7056)
As to the kind of experiment: BSK_CASM3C_Thrombomodulin: BioMAP Diversity Plus: CASM3C Assay for Thrombomodulin Biomarker Activity (AID 2283051).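 Also: thrombomodulin protein level measured by ELISA 24 h after dosing.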 The following applies: primary human coronary artery smooth muscle cells; actives raise or lower the signal.

Read-out in assay [19]: Tissue Factor, F3 (gene 2152)
As to the kind of experiment: BSK_CASM3C_TissueFactor: BioMAP Diversity Plus: CASM3C Assay for Tissue Factor Biomarker Activity (AID 2283052).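 Also: cell surface tissue factor protein level read by ELISA.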 Conditions: primary human coronary artery smooth muscle cells; actives raise or lower the signal.

Read-out in assay [20]: Plasminogen activator inhibitor-1 (PAI1), SERPINE1 (gene 5054)
As to the kind of experiment: BSK_BE3C_PAI1: BioMAP Diversity Plus: BE3C Assay for Plasminogen activator inhibitor-1 (PAI1) Biomarker Activity (AID 2283037). The following applies: primary human bronchial epithelial cells; actives raise or lower the signal. In short, it runs like this: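 Human primary bronchial epithelial cells were exposed to chemical for 24 h, then PAI-1 was quantified by ELISA. Activity was fitted bidirectionally relative to the DMSO negative control baseline.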

With `C[C@]12CCC(=O)C[C@@H]1CC[C@@H]1[C@@H]2CC[C@]2(C)[C@@H](O)CC[C@@H]12`, the result in [1], in [2], in assay [3], in assay [4], in assay [5] and in [6] was inactive. Besides, the result in assay [7], in assay [8], in assay [9], in assay [10], in assay [11] and in [12] was inactive. Further, the outcome in [13], in assay [14], in assay [15], in assay [16], in [17] and in [18] was inactive. Further, the outcome in [19] was inactive.
For the compound `COC(=O)Cc1ccccc1`, the outcome in [1], in assay [2], in assay [3], in [20], in assay [5] and in assay [6] was inactive. The outcome in assay [7], in assay [8], in assay [9], in assay [10], in [11] and in assay [12] was inactive. Further, the result in assay [13], in [14], in assay [15], in assay [16], in assay [17] and in assay [18] was inactive. The result in assay [19] was inactive.
As a reminder, the AC50 is the concentration at which the activity in the assay is half-maximal. Regarding `CC(C)(OO)c1ccccc1`, the outcome in assay [1], in [2], in [3], in [4], in assay [5] and in [6] was inactive. Besides, the outcome in [7], in assay [8], in [9], in [10], in assay [11] and in [12] was inactive. The result in assay [13], in assay [15], in assay [16], in [17], in [18] and in [19] was inactive. Besides, in assay [14], the AC50 was 22.5 µM (active).
With `Oc1ccc(-c2ccccc2)cc1`, the outcome in assay [1], in assay [2], in assay [3], in assay [4], in [5] and in assay [6] was inactive. Also, the result in [8], in [9], in assay [10], in [13], in assay [15] and in [16] was inactive. Also, the outcome in assay [18] was inactive. Moreover, the AC50 in assay [11] is 32.5 µM (active); in assay [12], 3.97 µM (active); in assay [14] it was 6 µM (active); in assay [17], 3.97 µM (active); in assay [19], 20 µM (active).
Consider `COc1cc(OC)nc(NC(=O)NS(=O)(=O)c2ncccc2C(=O)N(C)C)n1`, for which the outcome in assay [1], in [2], in assay [3], in assay [4], in assay [5] and in assay [6] was inactive. Moreover, the result in assay [7], in [8], in assay [9], in [10], in assay [11] and in assay [12] was inactive. Also, the result in [13], in assay [14], in assay [15], in assay [16], in [17] and in assay [18] was inactive. The result in assay [19] was inactive.
Regarding `C(=NC1CCCCC1)=NC1CCCCC1`, the AC50 in [1] was 7.64 µM (active); in assay [2] it was 20 µM (active); in [3], 36.3 µM (active); in assay [5], 31.8 µM (active); in assay [6] it was 20 µM (active); in assay [7], 36.8 µM (active). Moreover, the AC50 in assay [10] was 20 µM (active); in [11], 26.1 µM (active); in assay [12], 34.5 µM (active); in [13], 32.8 µM (active); in assay [15], 33.5 µM (active); in assay [16], 35.7 µM (active). Further, the AC50 in assay [17] is 20 µM (active); in [18], 34.5 µM (active); in [19], 25.1 µM (active). Moreover, the outcome in [4], in [8] and in assay [9] was inactive.
For `ClC1=C(Cl)[C@]2(Cl)[C@H]3[C@H]([C@H]4C=C[C@H]3C4)[C@@]1(Cl)C2(Cl)Cl`, the AC50 in assay [1] is 7.9 µM (active); in assay [4] it was 3.12 µM (active); in assay [20], 3.97 µM (active); in [10], 5.83 µM (active); in assay [14], 8.26 µM (active); in assay [19], 0.266 µM (active). In addition, the result in [3], in [5], in [6], in [7], in assay [8] and in [9] was inactive. For the same compound, the outcome in assay [11], in assay [12], in assay [13], in [15], in assay [16] and in assay [17] was inactive. For the same compound, in assay [18], the outcome was inactive.
On to `O=S(=O)(c1ccc(Cl)cc1)c1ccc(Cl)cc1`, for which the outcome in assay [1], in assay [2], in assay [3], in assay [4], in assay [5] and in [6] was inactive. In addition, the result in [7], in [8], in assay [9], in assay [10], in assay [11] and in [12] was inactive. The result in assay [13], in assay [14], in assay [15], in [16], in assay [17] and in [18] was inactive. For the same compound, in [19], the result was inactive.
Turning to `O=C(OC1CCCCC1)c1ccccc1C(=O)OC1CCCCC1`, the concentration at half-maximal activity (AC50) in [1] was 20.9 µM (active); in [2] it was 20.9 µM (active); in [8], 8.39 µM (active); in assay [12] it was 34.2 µM (active); in [14] it was 33.4 µM (active); in [17] it was 20.9 µM (active). Besides, the AC50 in assay [18] is 20.9 µM (active); in assay [19], 33 µM (active). The result in [3], in [4], in assay [5], in assay [6], in assay [7] and in [9] was inactive. In addition, the result in assay [10], in [11], in [13], in assay [15] and in [16] was inactive.
